According to the supplement of paper PMC10849652:
About 7,900 targets were measured; listed, in parts, are those with a hit and a random draw of the rest. About 0.6% of all pairs of compound and target were hits. Unmarked numbers belong to inactive results.

How the values were obtained:
Test in all cases: log2 fold change, soluble protein after heating vs DMSO (PISA); higher = thermal stabilisation; K562 cells, 10 uM, 30 min; active = over 0.2 and 3.5 SD of the protein, either way, in both replicates (recomputed)
[1] = target: ZER1 (UniProt Q7Z7L7)
ZER1, sequence (Q7Z7L7 whole entry, looked up): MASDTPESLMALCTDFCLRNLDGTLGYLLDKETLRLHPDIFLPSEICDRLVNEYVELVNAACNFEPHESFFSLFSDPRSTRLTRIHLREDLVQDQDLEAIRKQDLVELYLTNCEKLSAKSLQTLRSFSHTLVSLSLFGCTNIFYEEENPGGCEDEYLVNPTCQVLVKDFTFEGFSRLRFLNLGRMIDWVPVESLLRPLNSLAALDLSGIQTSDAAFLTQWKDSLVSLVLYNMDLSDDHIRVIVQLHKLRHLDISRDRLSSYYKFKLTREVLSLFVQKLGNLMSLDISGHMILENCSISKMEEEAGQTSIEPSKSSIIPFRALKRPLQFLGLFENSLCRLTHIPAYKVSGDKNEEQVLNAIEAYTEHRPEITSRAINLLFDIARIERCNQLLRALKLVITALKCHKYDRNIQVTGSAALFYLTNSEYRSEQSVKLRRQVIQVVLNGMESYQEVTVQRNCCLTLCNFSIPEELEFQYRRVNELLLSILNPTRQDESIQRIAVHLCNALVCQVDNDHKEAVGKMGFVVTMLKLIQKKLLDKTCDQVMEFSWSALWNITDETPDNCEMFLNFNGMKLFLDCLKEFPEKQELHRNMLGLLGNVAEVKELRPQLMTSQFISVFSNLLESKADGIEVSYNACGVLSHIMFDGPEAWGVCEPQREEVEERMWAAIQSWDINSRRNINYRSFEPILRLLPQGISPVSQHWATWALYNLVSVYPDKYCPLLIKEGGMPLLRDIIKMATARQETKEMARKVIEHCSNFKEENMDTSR
In short: (§1)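 Thermal stability values are relative to control samples and come from duplicates. They are expressed as log2 fold changes. For measurement, K562 cells (2×10^6 cells/mL) received 10 μM compound for 30 min, and aliquots were heated for 3 min over 48°C-58°C, pooled, and extracted at 4°C in PBS with 0.5% NP-40. Soluble protein, the supernatant after 21,000xg for 90 min, was quantified by TMTpro 16plex LC-MS/MS with equalised channel sums.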

[2] = target: ZFAND5 (UniProt O76080)
ZFAND5, sequence (O76080 whole entry, looked up): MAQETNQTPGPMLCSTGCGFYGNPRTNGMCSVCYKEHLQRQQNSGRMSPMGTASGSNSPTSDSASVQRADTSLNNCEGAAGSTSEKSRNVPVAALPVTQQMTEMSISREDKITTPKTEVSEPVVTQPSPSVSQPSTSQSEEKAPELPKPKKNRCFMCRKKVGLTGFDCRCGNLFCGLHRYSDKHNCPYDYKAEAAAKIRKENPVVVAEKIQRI
In short: as §1

[3] = target: ZFAND6 (UniProt Q6FIF0)
In short: as §1

[4] = target: ZFP91 (UniProt Q96JP5)
In short: as §1

[5] = target: ZFPL1 (UniProt O95159)
ZFPL1, sequence (O95159 whole entry, looked up): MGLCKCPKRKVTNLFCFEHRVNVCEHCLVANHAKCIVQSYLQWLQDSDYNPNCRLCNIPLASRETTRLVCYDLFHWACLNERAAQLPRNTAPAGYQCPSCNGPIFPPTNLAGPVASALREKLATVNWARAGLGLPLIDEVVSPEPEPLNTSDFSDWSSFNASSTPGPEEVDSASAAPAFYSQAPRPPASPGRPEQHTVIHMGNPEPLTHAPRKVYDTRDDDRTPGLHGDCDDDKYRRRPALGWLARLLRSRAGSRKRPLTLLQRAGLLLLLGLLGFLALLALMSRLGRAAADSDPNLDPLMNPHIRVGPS
In short: as §1

[6] = target: ZMAT2 (UniProt Q96NC0)
ZMAT2, sequence (Q96NC0 whole entry, looked up): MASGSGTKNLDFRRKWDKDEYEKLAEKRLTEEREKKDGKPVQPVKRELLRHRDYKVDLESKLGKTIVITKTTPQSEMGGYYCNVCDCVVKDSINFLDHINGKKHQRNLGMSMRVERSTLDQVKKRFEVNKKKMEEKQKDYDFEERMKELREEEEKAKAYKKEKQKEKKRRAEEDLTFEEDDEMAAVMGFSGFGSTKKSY
In short: as §1

[7] = target: ZMYM1 (UniProt Q5SVZ6)
ZMYM1, sequence (Q5SVZ6 whole entry, looked up): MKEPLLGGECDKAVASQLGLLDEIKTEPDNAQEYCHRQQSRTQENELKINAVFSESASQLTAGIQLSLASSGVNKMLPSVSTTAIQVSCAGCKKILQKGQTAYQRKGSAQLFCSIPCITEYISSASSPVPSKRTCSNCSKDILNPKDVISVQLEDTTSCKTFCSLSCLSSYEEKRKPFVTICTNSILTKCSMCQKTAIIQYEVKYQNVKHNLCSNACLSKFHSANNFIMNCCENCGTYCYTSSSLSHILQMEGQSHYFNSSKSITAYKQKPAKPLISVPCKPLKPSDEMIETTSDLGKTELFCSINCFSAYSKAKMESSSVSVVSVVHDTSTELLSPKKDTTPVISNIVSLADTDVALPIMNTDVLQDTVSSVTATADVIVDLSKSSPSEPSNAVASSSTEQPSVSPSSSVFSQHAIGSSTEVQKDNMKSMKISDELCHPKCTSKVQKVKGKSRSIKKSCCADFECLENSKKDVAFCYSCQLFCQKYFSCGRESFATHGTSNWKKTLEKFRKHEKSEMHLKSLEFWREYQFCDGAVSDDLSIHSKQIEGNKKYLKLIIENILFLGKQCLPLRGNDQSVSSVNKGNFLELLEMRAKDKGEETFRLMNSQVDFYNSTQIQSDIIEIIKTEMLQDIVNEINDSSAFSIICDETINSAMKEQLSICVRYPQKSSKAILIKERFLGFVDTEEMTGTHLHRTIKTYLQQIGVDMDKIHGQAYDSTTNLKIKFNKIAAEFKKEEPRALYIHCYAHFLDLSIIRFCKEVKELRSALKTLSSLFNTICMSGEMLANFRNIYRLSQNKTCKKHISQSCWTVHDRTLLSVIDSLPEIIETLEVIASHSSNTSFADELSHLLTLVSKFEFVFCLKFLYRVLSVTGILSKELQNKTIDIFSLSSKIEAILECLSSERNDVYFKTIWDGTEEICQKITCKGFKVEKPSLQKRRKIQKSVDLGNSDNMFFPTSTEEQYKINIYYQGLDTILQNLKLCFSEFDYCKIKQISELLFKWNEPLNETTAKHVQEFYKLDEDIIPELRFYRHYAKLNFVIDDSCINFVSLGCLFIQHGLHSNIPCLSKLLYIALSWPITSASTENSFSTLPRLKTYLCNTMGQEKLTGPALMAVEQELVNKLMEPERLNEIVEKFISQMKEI
In short: as §1

[8] = target: ZMYM3 (UniProt Q14202)
In short: as §1

[9] = target: ZNF143 (UniProt P52747)
In short: as §1

[10] = target: ZNF217 (UniProt O75362)
In short: as §1

[11] = target: ZNF277 (UniProt Q9NRM2)
In short: as §1

[12] = target: ZNF511 isoform 1 (UniProt Q8NB15)
ZNF511 isoform 1, sequence (Q8NB15 whole entry, looked up, canonical isoform): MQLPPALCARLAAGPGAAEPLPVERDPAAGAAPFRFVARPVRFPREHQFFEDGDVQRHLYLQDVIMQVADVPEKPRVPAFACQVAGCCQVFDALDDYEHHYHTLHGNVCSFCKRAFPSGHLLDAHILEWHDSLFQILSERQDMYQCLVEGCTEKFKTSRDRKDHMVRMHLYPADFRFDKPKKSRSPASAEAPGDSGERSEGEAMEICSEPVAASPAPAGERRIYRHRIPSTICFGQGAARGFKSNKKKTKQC
In short: as §1

[13] = target: ZNF579 (UniProt Q8NAF0)
In short: as §1

[14] = target: ZNF580 (UniProt Q9UK33)
ZNF580, sequence (Q9UK33 whole entry, looked up): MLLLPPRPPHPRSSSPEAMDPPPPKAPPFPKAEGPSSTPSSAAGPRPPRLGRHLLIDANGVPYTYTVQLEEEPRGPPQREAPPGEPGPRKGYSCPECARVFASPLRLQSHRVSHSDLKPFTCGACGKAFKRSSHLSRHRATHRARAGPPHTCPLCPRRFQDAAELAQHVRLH
In short: as §1

[15] = target: ZNF609 (UniProt O15014)
ZNF609, sequence (O15014 whole entry, looked up): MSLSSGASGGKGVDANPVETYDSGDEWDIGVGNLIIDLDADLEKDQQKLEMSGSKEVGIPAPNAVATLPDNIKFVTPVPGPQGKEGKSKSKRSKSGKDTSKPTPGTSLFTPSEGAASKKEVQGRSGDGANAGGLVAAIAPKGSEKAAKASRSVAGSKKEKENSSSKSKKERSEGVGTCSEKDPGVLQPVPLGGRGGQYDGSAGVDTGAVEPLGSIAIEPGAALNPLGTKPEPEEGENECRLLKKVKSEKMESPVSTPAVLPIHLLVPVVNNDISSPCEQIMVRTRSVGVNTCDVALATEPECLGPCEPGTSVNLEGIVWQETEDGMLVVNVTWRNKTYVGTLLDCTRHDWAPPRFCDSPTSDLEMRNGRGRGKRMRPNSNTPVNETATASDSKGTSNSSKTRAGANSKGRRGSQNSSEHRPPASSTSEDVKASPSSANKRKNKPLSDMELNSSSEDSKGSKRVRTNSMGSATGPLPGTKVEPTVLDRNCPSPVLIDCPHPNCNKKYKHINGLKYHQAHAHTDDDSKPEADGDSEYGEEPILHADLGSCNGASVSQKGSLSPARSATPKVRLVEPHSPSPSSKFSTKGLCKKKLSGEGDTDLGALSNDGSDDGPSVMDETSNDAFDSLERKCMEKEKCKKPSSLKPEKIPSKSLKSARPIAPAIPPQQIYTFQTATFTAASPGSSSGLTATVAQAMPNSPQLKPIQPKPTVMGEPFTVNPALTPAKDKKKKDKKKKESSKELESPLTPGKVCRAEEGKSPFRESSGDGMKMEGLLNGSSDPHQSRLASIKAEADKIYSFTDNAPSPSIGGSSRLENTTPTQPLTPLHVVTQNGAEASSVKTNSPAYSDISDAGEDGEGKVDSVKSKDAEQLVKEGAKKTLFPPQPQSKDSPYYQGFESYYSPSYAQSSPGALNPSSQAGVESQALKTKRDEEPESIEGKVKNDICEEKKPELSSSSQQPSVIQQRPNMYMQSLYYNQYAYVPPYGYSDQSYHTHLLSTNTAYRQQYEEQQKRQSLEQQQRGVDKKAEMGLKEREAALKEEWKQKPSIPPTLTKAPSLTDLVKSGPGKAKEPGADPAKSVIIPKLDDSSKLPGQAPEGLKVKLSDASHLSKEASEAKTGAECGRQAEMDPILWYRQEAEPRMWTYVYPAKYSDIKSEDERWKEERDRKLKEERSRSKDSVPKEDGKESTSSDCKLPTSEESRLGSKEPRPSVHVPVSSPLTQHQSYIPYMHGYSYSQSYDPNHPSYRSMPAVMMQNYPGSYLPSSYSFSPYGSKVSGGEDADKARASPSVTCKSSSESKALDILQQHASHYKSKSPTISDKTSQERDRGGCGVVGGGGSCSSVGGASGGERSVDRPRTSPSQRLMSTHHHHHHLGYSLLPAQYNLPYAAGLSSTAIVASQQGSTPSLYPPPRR
In short: as §1

[16] = target: ZNF622 (UniProt Q969S3)
ZNF622, sequence (Q969S3 whole entry, looked up): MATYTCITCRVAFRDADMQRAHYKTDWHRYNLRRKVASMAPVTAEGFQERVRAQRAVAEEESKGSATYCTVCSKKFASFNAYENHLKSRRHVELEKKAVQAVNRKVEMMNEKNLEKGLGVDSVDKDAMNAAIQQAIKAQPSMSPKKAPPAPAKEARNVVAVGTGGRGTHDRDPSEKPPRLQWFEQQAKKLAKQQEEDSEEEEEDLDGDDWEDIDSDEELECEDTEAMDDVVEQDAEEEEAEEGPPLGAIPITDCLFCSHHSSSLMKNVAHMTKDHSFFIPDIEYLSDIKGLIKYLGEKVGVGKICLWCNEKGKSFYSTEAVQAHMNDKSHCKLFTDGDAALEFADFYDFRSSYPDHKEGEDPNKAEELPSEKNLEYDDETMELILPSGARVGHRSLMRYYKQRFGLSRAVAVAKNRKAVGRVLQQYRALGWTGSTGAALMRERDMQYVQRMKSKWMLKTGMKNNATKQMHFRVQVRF
In short: as §1

[17] = target: ZRANB2 (UniProt O95218)
In short: as §1

[18] = target: ZNF239 (UniProt Q16600)
In short: as §1

[19] = target: ZNF512 (UniProt Q96ME7)
In short: as §1

[20] = target: ZEB2 (UniProt O60315)
In short: as §1

SMILES	log2 fold change [1]	log2 fold change [2]	log2 fold change [3]	log2 fold change [4]	log2 fold change [5]	log2 fold change [6]	log2 fold change [7]	log2 fold change [8]	log2 fold change [9]	log2 fold change [10]	log2 fold change [11]	log2 fold change [12]	log2 fold change [13]	log2 fold change [14]	log2 fold change [15]	log2 fold change [16]	log2 fold change [17]	log2 fold change [18]	log2 fold change [19]	log2 fold change [20]
c1cn2cc(-c3ccc4cn[nH]c4c3)nc(Nc3ccc(N4CCOCC4)cc3)c2n1 [entospletinib]	0.036	0.128	0.019	0.011	0.034	-0.116	0.174	-0.043	0.015	0.011	0.031	0.1	-0.14	0.004	-0.111	0.021	0.037	–	–	–
c1cc(OCCN2CCCCC2)cc(-c2n[nH]c3ccc(-c4nnc[nH]4)cc23)c1	0.023	-0.063	-0.006	-0.161	0.008	0.035	-0.229	0.029	-0.06	-0.096	-0.275	-0.043	0.078	-0.083	-0.003	0.092	0.021	–	–	–
CC[C@@H]1C(=O)N(C)c2cnc(Nc3ccc(C(=O)NC4CCN(C)CC4)cc3OC)nc2N1C1CCCC1	-0.032	0.052	0.058	0.104	-0.027	0.017	0.202	0.015	-0.018	0.029	0.328	-0.041	-0.017	0.037	0.047	0.069	0.022	–	–	–
C/C(=N\NC(=O)c1cccc(S(=O)(=O)N2CCOCC2)c1)c1cc(Cl)ccc1O	0.019	-0.018	-0.075	-0.069	0.099	0.001	-0.174	-0.004	0.127	0.074	-0.031	-0.402 (active)	0.147	–	-0.048	0.015	-0.067	0.019	-0.085	–
CN1CCN(c2nc(C3=C(c4c[nH]c5ccccc45)C(=O)NC3=O)c3ccccc3n2)CC1 [sotrastaurin]	0.078	0.11	0.13	0.105	0.003	-0.088	0.027	0.027	-0.031	-0.019	–	0.001	0.014	0.039	0.016	0.018	-0.027	0.144	–	-0.056
CO[C@H]1C[C@@H]2CC[C@@H](C)[C@@](O)(O2)C(=O)C(=O)N2CCCC[C@H]2C(=O)O[C@H]([C@H](C)C[C@@H]2CC[C@H](n3cnnn3)[C@H](OC)C2)CC(=O)[C@H](C)/C=C(\C)[C@@H](O)[C@@H](OC)C(=O)[C@H](C)C[C@H](C)/C=C/C=C/C=C/1C [zotarolimus]	-0.035	-0.012	-0.045	-0.028	0.006	-0.034	-0.05	0.093	0.067	-0.007	-0.084	0.066	0.099	–	-0.008	-0.017	-0.011	-0.483	-0.024	–
CON(C)C(=O)N1N=C(c2cc(F)ccc2F)S[C@@]1(CCCN)c1ccccc1 [filanesib]	-0.006	0.073	-0.111	0.183	-0.001	-0.084	0.067	0.012	0.024	-0.045	–	0.019	0.181	0.152	0.049	-0.101	0	0.051	–	0.025
CN1CCC(CNc2ccc3ncc(-c4cccc(OC(F)(F)F)c4)n3n2)CC1	-0.172	-0.068	-0.037	0.171	-0.085	0.008	0.086	0.035	-0.109	-0.081	0.077	–	0.103	0.054	-0.134	0.03	0.01	-0.063	–	–
O=C1c2ccccc2-c2n[nH]c3cccc1c23	-0.009	-0.055	-0.055	-0.004	-0.055	0.018	0.001	-0.093	-0.077	0.03	0.065	0.041	0.279	–	0.002	0.042	-0.059	0.004	0.161	–
Cc1cc(Nc2cc(CN3CCOCC3)c3nc(C)c(Cc4ccc(Cl)cc4F)n3n2)n[nH]1 [gandotinib]	-0.269	0.066	-0.004	0.214	0.011	-0.014	0.305	0.051	0.025	-0.098	0.041	–	0.036	0.041	-0.073	0.075	0.064	-0.267	–	–
O=C1NC(=NCc2cccs2)S/C1=C\c1ccc2ncccc2c1	-0.016	-0.015	0.077	-0.007	0.01	-0.063	0.113	0	-0.028	0.007	0.019	0.087	-0.051	–	-0.025	0.07	-0.059	0.117	0.102	–
CNCc1ccc(-c2[nH]c3cc(F)cc4c3c2CCNC4=O)cc1 [rucaparib]	-0.271	-0.012	-0.241 (active)	0.113	0.021	-0.206	0.331	0.049	-0.008	-0.025	0	-0.006	0.01	0.136	-0.034	-0.194	-0.034	–	–	–
C[C@@H](N)c1ccc(C(=O)Nc2ccnc3[nH]ccc23)cc1	-0.055	-0.021	0.031	0.154	-0.006	-0.012	0.016	0.045	-0.118	-0.013	0.315	-0.105	0.102	–	0.033	0	-0.043	0.022	0.45	–
O=C(CCCCCCC(=O)Nc1ccccc1)NO [vorinostat]	0.055	-0.047	0.04	0.013	-0.053	-0.019	-0.02	0.073	0.037	0.056	-0.022	–	-0.032	-0.064	-0.128	-0.049	-0.03	0.275	–	–
CS(=O)(=O)N1CCN(Cc2cc3nc(-c4cccc5[nH]ncc45)nc(N4CCOCC4)c3s2)CC1 [pictilisib]	0.085	0.007	0.063	-0.07	0.173	0.01	-0.018	-0.022	-0.06	-0.038	-0.249	–	0.02	-0.037	0.107	0.144	0.01	-0.249	–	–
